Assay results published in PubChem BioAssay (NCI).
About 79,000 compounds went through this panel and 15% of them were active in at least one assay; those are over-represented in the sample as a whole. A number with no mark means an inactive call. Activity calls are given as the source filed them. Cut-off read from the data, not from the text of the source: active = growth inhibition above about 70%; inactive = the rest.

Columns and labels:
[1] = NCI Yeast Anticancer Drug Screen. Data for the rad50 strain (AID 155);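 note: 0% = growth of vehicle-only cultures of the same strain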; conditions: S. cerevisiae rad50 strain growth inhibition; at 50.0 µM; hits give high values
Outline: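 Yeast carrying a defined DNA repair defect were exposed to test compounds, and growth was compared with vehicle-treated controls to give percent inhibition.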

[2] = NCI Yeast Anticancer Drug Screen. Data for the mec2-1 strain (AID 157); conditions: S. cerevisiae mec2-1 strain, at 50.0 µM, hits give high values
Outline: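 Strain: mec2-1 (DNA repair/cell cycle alteration). Compound exposure, then growth measured; inhibition expressed relative to vehicle.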

[3] = NCI Yeast Anticancer Drug Screen. Data for the sgs1 mgt1 strain (AID 161);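 note: 0% = growth of cultures given vehicle only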; conditions: S. cerevisiae sgs1 mgt1 strain, at 50.0 µM, hits give high values
Outline: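 Mutant yeast exposed to compound; growth scored against vehicle-only wells.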

[4] = NCI Yeast Anticancer Drug Screen. Data for the cln2 rad14 strain (AID 165);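 note: 0% = growth equal to vehicle treated cultures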; conditions: S. cerevisiae cln2 rad14 strain, at 50.0 µM, hits give high values
Outline: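 Compounds are applied to the cln2 rad14 yeast strain, and growth is then compared with that of vehicle-treated cultures to give inhibition.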

[5] = NCI Yeast Anticancer Drug Screen. Data for the bub3 strain (AID 167); conditions: S. cerevisiae bub3 mutant strain, at 50.0 µM, hits give high values
Outline: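 Compounds were applied to a genetically altered yeast strain carrying a cell-cycle control defect. Growth inhibition was scored against vehicle-treated controls.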

[6] = NCI Yeast Anticancer Drug Screen. Data for the mlh1 rad18 strain (AID 175); conditions: S. cerevisiae mlh1 rad18 strain growth inhibition; at 50.0 µM; hits give high values
Outline: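 Read-out is yeast growth inhibition, calculated against vehicle-only controls. The compound was applied to a strain engineered with DNA damage repair alterations.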

Compound | growth inhibition [1] | growth inhibition [2] | growth inhibition [3] | growth inhibition [4] | growth inhibition [5] | growth inhibition [6]
O=C(CCl)OC1CCCCC1C1CCCCC1 (stereo not given) | 22.7% | 12.8% | 39.3% | -1.5% | 32% | 39.6%
CCSc1nc(COC(=O)NC)c(COC(=O)NC)n1C | 4.9% | -4.25% | 8.25% | -4.15% | 10.7% | 3.65%
Cc1ccccc1C1OC(=O)c2ccccc21 (stereo not given) | 17.7% | -8.85% | 4.45% | 4.2% | 15.2% | 27.6%
O=C(NCP(=O)(c1ccccc1)c1ccccc1)OCc1ccccc1 | -50.2% | -3.7% | -25.9% | 10.4% | -12.5% | 6.6%
CN1CN(C)C(c2ccncc2)=C1c1ccncc1 | -36% | -47.5% | -29.9% | -0.5% | -58.3% | -19.5%
COC(=O)C(N)Cc1ccc(OC)cc1 (stereo not given) | -4.95% | -9.25% | 8.1% | -1.95% | 7.6% | 3.75%
CN(C)c1ccc(/C=N/N=C2\C(=O)Nc3c(Cl)cc(Cl)cc32)cc1 | 25.2% | -0.25% | 56.8% | 43.1% | 43.5% | 78.8% (active)
COC(=O)C1(C)CCCC2(C)C3CC4OC4(C(C)C)CC3(O)CCC12 (stereo not given) | -4.5% | 6.85% | 4% | -8.4% | -12.1% | 42.1%
Cc1cc(-c2ccc(NC(=O)c3cccc([N+](=O)[O-])c3)c(C)c2)ccc1NC(=O)c1cccc([N+](=O)[O-])c1 | -19.2% | -26.7% | 0.25% | 15.3% | 0.7% | -14.3%
CCC(=N)C(c1ccccc1)(c1ccccc1)C(C)CN(C)C (stereo not given) | 23.6% | -7.3% | -2.4% | -4.75% | -9.15% | 13.7%
Cc1cc(C)c(NC(=O)CC#N)cc1C | -5% | -12.6% | -17.4% | -51.4% | -1.35% | -6.6%
CC1(C)CC(=O)C(CC(C(=O)C(=O)Nc2cc(C(F)(F)F)ccc2Cl)C(=O)c2ccco2)C(=O)C1 (stereo not given) | -1.55% | 30.1% | 18.9% | -22.4% | 13% | 19.1%
O=C(O)/C=C(/Oc1ccccc1)c1ccccc1 | -12.3% | -7.7% | -7.95% | -8.7% | -19.8% | -3.55%
CCCCCCCCCCCC(=O)NC(=S)Nc1cc(OC)ccc1OC | -17.9% | -7.25% | -2.9% | -47.3% | -3.85% | -0.95%
NC(=O)C1=Cc2cccn2-c2ccccc2S1 | 3.45% | -2.1% | -2.75% | -16.6% | 2.1% | 0.8%
Cc1ccc2nc(Nc3ccc(Cl)cc3)cc(C(O)C3CCCCN3)c2c1 (stereo not given) | 99.5% (active) | 99.8% (active) | 99.7% (active) | 99.2% (active) | 88.8% (active) | 99.5% (active)
Cc1nc2ccccc2c(=O)n1NC(=S)Nc1ccc(Cl)cc1 | 3.6% | -31.2% | 4.25% | -23.6% | -18.4% | -14.9%
CCOC(=O)N1CCc2cc(OC)c(OC)c3c2c1cc1cc(OC)c(OC)cc13 | -9.2% | 18.9% | -4.55% | -35.5% | 16.1% | 16.4%
Cc1nnc(N=Nc2c(O)[nH]c3ccccc23)[nH]c1=O | 7.05% | 1.2% | -6.65% | -0.2% | 2.65% | 16.1%
O=C(Nc1ccc(Br)cc1)Oc1ccc(-c2ccccc2)cc1 | 28.9% | 9.15% | 4.6% | 18.1% | 41.8% | 18.4%

Compound | growth inhibition [1] | growth inhibition [2] | growth inhibition [3] | growth inhibition [4] | growth inhibition [5] | growth inhibition [6]
CS(=O)(=O)C(CCC(=O)c1ccc2ccccc2c1)C(=O)c1ccccc1 (stereo not given) | 3.1% | -12.7% | 5.3% | 20.4% | -2.4% | -7.15%
O=c1[nH]c(=S)[nH]c2c1CN(CCCN1CCOCC1)CN2 | 10.3% | -8.7% | -15.8% | 3.2% | -25.1% | 5.45%
CCN(CCO)CC(=O)c1ccc(Cl)c(Cl)c1 | 0.2% | -12.5% | -6.95% | -13.8% | 16.1% | -0.9%
COC(=O)C1=C(C(=O)OC)C2(C3C(SC)=CC(C)(C)CC3S1)N(Cc1ccccc1)CCN2Cc1ccccc1 (stereo not given) | -7.65% | -5.25% | -9.95% | 9.05% | -8.7% | -27.2%
N#C/C(=C(\O)C(=O)O)c1ccc(-c2cccc3ccccc23)cc1 | 29.6% | 0.6% | -17.9% | 1.9% | 16.7% | 26.9%
c1ccc(C2=NN3CN(N2)c2ccccc2OCCCOc2ccccc23)cc1 | -25.2% | 2.05% | -5.55% | 12.8% | 18.3% | 6.25%
Cc1cccc(/C=N/NC(=S)NCCc2ccccn2)n1 | -17.4% | -33.8% | 14.2% | 0.8% | 9.55% | -2.85%
CCN(CC)C(=S)Nc1ccc(-c2cc3ccc(O)cc3oc2=O)cc1 | -6.95% | 11.6% | -5.45% | 32.9% | 18.2% | 6.15%
O=C1C=C(Nc2cc(Cl)ccc2Cl)c2ccccc2C1=O | 9.75% | 4.25% | -8.8% | 6.8% | 15.2% | 32.5%
N#CC(OC(=O)c1cccc(C(=O)OC(C#N)(C(F)(F)F)C(F)(F)F)c1Sc1ccccc1)(C(F)(F)F)C(F)(F)F | 27% | 13.8% | -10.1% | -7.8% | 7.55% | -1.3%
CCN(CC)C(=O)/C(C)=C(\C)c1ccccc1 | -12.7% | 11.8% | -11.6% | 8.3% | 2.9% | -1.45%
S=C1N=C(Cl)C2(NN1)c1ccccc1-c1ccccc12 | 17.9% | -16.1% | -1.15% | -14.5% | -11.7% | 32%
Cc1ccc(C(=O)Nc2ccc(CP(=O)(O)O)cc2)cc1NC(=O)c1cccc(N)c1 | -27.2% | -14.7% | -20.4% | 0.9% | -9% | 4.15%
COC(=O)C1c2ccoc2CC2C1C(O)C(O)C1C(C)(C)CCCC21C (stereo not given) | 57.5% | 88.6% (active) | 77.8% (active) | 72% (active) | 81.6% (active) | 92.5% (active)
O=C(CC(=O)c1ccccc1)CC(=O)c1ccc(C(=O)CC(=O)CC(=O)c2ccccc2)cc1 | 29.4% | 1.3% | 30.9% | 0.85% | -1.8% | 22.4%
Nc1nc(Sc2ccc([N+](=O)[O-])c3nonc23)c2ncn(C3OC(CO)C(O)C3O)c2n1 (stereo not given) | -0.7% | -11.3% | 3% | 26.6% | -6.3% | 11.9%
CCC(C)NC(=O)C(C)C (stereo not given) | 2.7% | -3.6% | -2.9% | -32.8% | -3.3% | 16.4%
CC1=C[C@@H]2[C@@H](CC(CO)=C[C@H]3[C@@H]4C(C)(C)[C@]4(OCC(C)C)[C@H](OCC(C)C)[C@@H](C)[C@]23O)C1=O | -13.7% | -14.2% | -55.5% | -0.1% | -69.2% | -13.9%
O=NN(CCCl)C(=O)N(C1CCCCC1)C1CCCCC1 | 8.5% | -3.95% | 12.1% | 3.35% | 5% | 27.7%
O=C1c2ccccc2C(=O)N1CC(O)COc1cccc2ccccc12 (stereo not given) | -23.1% | -79.5% | -24.4% | -13.9% | 8.3% | -14.8%
